hcGAS lum: human cGAS inhibition | Q8N884 | recombinant h-cGAS, ATP depletion, Kinase-Glo luminescence | inhibition, % at 12.5 µM | 290,000 compounds, 0.081% hits
NPYLR7 ag: mosquito NPYLR7 agonism; HEK293T NPYLR7/Galpha15, GCaMP6s calcium fluorescence; activation, % at 10 µM; 270,000 compounds, 0.15% hits; AID 1259423; in the data active = activation above about 40%
mcGAS lum: mouse cGAS inhibition by luminescence; 160,000 compounds, 0.15% hits; inhibition, % at 12.5 µM; Q8C6L5; AID 1259399; recombinant cGAS, Kinase-Glo ATP depletion luminescence
Large screens that a line does not name were inactive; ! = a repeat was not active. Compounds with a hit are over-represented: about 0.24% of the library has one in this group of screens. Rule as the data show it, unless noted: active = inhibition above about 40%; inactive = the rest.

O=[N+]([O-])c1cc([As](=O)(O)O)ccc1O	hcGAS lum 83! (no result: mcGAS lum)
O=C1NC(=O)N(c2ccc(Cl)cc2)C(=O)/C1=C/c1ccc([N+](=O)[O-])o1	mcGAS lum 47
O=[N+]([O-])c1cc(Cl)ccc1Cl	none
CC(=O)OC(C)(C)C(=O)N1CCN(CCOC(c2ccc(F)cc2)c2ccc(F)cc2)CC1	none
O=[N+]([O-])c1cc(O)c(O)c([N+](=O)[O-])c1	none
O=[N+]([O-])c1ccc(Cl)c2nonc12	NPYLR7 ag 139
CCC(NC)c1nc2ccccc2c(=O)n1-c1ccc(F)cc1 (configuration not stated)	none (no result: mcGAS lum)
Nc1c2c(nc3sc4c(c13)CCCC4)CCCCC2	NPYLR7 ag 42
Cc1ccc(/C=C2\C(=O)NC(=O)N(c3ccc(Cl)cc3)C2=O)o1	none
CC(=O)Oc1c(C)cc(CN(C)C(C)Cc2cc(C)ccn2)cc1C (configuration not stated)	none
Cc1ccc(-n2cc(C3=CCN(CCNC(N)=O)CC3)cn2)c(C)c1	none
S=C(NCCN1CCOCC1)NNP(=S)(c1ccccc1)c1ccccc1	none (no result: mcGAS lum)
O=[N+]([O-])c1ccc(O)c([N+](=O)[O-])c1	hcGAS lum 72 (no result: mcGAS lum)
N#CC1(c2ccccc2)CCN(C(=O)C2CC=CCC2C(=O)NCC2CCCCC2)CC1 (configuration not stated)	none
O=c1c2c3c(sc2nc(SCCS(=O)(=O)F)n1-c1ccccc1)CCCC3	none
O=[N+]([O-])c1ccc(O)c(Cl)c1	none (no result: mcGAS lum)
Clc1c(C2NCCc3[nH]cnc32)sc2ccccc12 (configuration not stated)	none
O=C(Cc1cc(=O)[nH][nH]c1=O)N1CCN(C23CC4CC(CC(C4)C2)C3)CC1	none (no result: NPYLR7 ag)
O=c1c2ccccc2nc(CCl)n1-c1ccc(F)cc1	mcGAS lum 48
CN(C)c1ccc2c(c1)N=C(c1cccs1)OP2(=S)N1CCCCCC1 (configuration not stated)	none

Assay outcomes (PubChem BioAssay)
